{
  "source": "PubChem BioAssay (NCATS)",
  "note": "Records with an inconclusive call do not appear. Unmarked numbers belong to inactive results. Activity calls are given as the source filed them. Calls follow the shape of the dose curve; as a rule, active = well fitted cell-killing curve with a large enough effect; inconclusive = small, poorly fitted or top-dose-only effect; inactive = flat fitted curve, though single readings scatter. Potency is read from the fitted curve at half-maximal effect.",
  "data": [
    {"assay": "Cell Viability - LYMP2-018 (AID 985);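 also: compound exposure lasted 24 hr at 37 °C; nearly all actives have a fitted effect of over 50% in size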;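 as to activity change, negative = cytotoxicity: plate controls were DMSO only for no effect and tetraoctylammonium bromide at 92 µM for full effect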", "settings": "LYMP2-018 lymphoblastoid cells, viability (qHTS); series mostly up to 92.2 µM; activity change, negative = cytotoxicity: at the top concentration", "source_text": "NIH Chemical Genomics Center [NCGC]\nNIH Molecular Libraries Screening Centers Network [MLSCN]\nNational Institutes of Environmental Health Sciences [NIEHS]\nNational Toxicology Program [NTP]\nWe have developed a 1536-well cell-based assay for quantitative high throughput screening (qHTS) against a number of cell lines to determine in vitro cytotoxicity of small molecules. This particular assay uses a human lymphoblastoid cell line (LYMP2-018) purchased from Coriell Institute for Medical Research.\nNCGC Assay Protocol Summary:\nThe CellTiter-Glo luminescent cell viability assay (Promega) is a homogeneous method to measure the number of viable cells in culture. The end point readout of this assay is based on quantitation of intracellular ATP, an indicator of metabolic activity, using the luciferase reaction. Luciferase catalyzes the oxidation of beetle Luciferin to oxyluciferin and light in the presence of ATP. The luminescent signal is proportional to amount of ATP present.\nUsing the CellTiter-Glo luminescent cell viability assay, the amount of cellular ATP was measured in the lymphoblastoid cell line with complete culture medium following compound treatment for 24 hours. The assay was performed in opaque white Kalypsys 1536-well plates. In the screen, tetraoctylammonium bromide was used as positive control. Library compounds were measured for their ability to cause acute toxicity in the cell line, as reflected by a decrease in intracellular ATP levels, in a concentration-dependent manner. […] AC50 values were determined from concentration-response data modeled with the standard Hill equation.\nqHTS protocol for CellTiter Glo lymphoblastoid cellular assay\n[Step] [Parameter] [Value] [Description]\n1. Reagent; 5 uL; 2500 lymphoblastoid cells/well\n2. Time; 5 hr; 37 C incubation\n4. Controls; 23 nL; Tetraoctylammonium bromide 6.4pM to 92 uM\n5. Time; 24 hr; 37 C incubation\n6. Reagent; 5 uL; CellTiter Glo reagent\n7. Time; 30 min; Room Temperature\n8. Detection; Luminescence; Viewlux plate reader\nKeywords: cell viability, cytotoxicity, lymphoblastoid cell line, luminescence, NTPHTS, NTPHTS_NCGC, NIEHS, DSSTox, MLSMR, MLSCN, NIH Roadmap, qHTS, NCGC", "units": {"activity change, negative = cytotoxicity": "%"}, "values": [
      {"smiles": "NC(N)=O", "activity change, negative = cytotoxicity": 8.09},
      {"smiles": "C[C@H](CCC(=O)O)[C@H]1CC[C@H]2[C@@H]3CC[C@@H]4C[C@H](O)CC[C@]4(C)[C@H]3C[C@H](O)[C@]12C", "activity change, negative = cytotoxicity": -0.706},
      {"smiles": "OCC(O)CO", "Potency": "inactive"},
      {"smiles": "C=C1C(CCl)(CCl)C2(Cl)C(Cl)C(Cl)C1(Cl)C2(Cl)Cl", "note": "(stereo unspecified)", "Potency": "50.1 µM (active)"},
      {"smiles": "C[C@H]1O[C@@H](O[C@H]2[C@@H](O)C[C@H](O[C@H]3[C@@H](O)C[C@H](O[C@H]4CC[C@@]5(C)[C@H](CC[C@@H]6[C@@H]5C[C@@H](O)[C@]5(C)[C@@H](C7=CC(=O)OC7)CC[C@]65O)C4)O[C@@H]3C)O[C@@H]2C)C[C@H](O)[C@@H]1O", "Potency": "0.158 µM (active)"},
      {"smiles": "Cc1ncc[nH]1", "activity change, negative = cytotoxicity": -1.26},
      {"smiles": "C[C@H](CCC(=O)O)[C@H]1CC[C@H]2[C@@H]3[C@H](O)C[C@@H]4C[C@H](O)CC[C@]4(C)[C@H]3C[C@H](O)[C@]12C", "activity change, negative = cytotoxicity": -9.98},
      {"smiles": "COC(=O)c1ccccc1O", "activity change, negative = cytotoxicity": 5.46},
      {"smiles": "OCl", "activity change, negative = cytotoxicity": -12.4},
      {"smiles": "CC1=CCC2CC1C2(C)C", "note": "(stereo unspecified)", "activity change, negative = cytotoxicity": -4.8},
      {"smiles": "CC(C)(C)CC(C)(C)c1ccc(OCCO)cc1", "activity change, negative = cytotoxicity": -7.3},
      {"smiles": "NCCN", "activity change, negative = cytotoxicity": -2.43},
      {"smiles": "OC[C@H]1O[C@@H]2O[C@H]3[C@H](O)[C@@H](O)[C@@H](O[C@H]4[C@H](O)[C@@H](O)[C@@H](O[C@H]5[C@H](O)[C@@H](O)[C@@H](O[C@H]6[C@H](O)[C@@H](O)[C@@H](O[C@H]7[C@H](O)[C@@H](O)[C@@H](O[C@H]1[C@H](O)[C@H]2O)O[C@@H]7CO)O[C@@H]6CO)O[C@@H]5CO)O[C@@H]4CO)O[C@@H]3CO", "activity change, negative = cytotoxicity": -3.16},
      {"smiles": "CC(C)O", "activity change, negative = cytotoxicity": -9.51},
      {"smiles": "O=P(O)(O)O", "activity change, negative = cytotoxicity": -9.09},
      {"smiles": "Nc1ncnc2c1ncn2[C@H]1CC[C@@H](CO)O1", "activity change, negative = cytotoxicity": 9.65},
      {"smiles": "CO/N=C(/C(=O)N[C@@H]1C(=O)N2C(C(=O)O)=C(COC(N)=O)CS[C@H]12)c1ccco1", "activity change, negative = cytotoxicity": -0.726},
      {"smiles": "CCCCC", "activity change, negative = cytotoxicity": -5.65},
      {"smiles": "Oc1cccc(O)c1O", "activity change, negative = cytotoxicity": -21.4},
      {"smiles": "O.O.O.O.O.O.O.O=S(=O)([O-])[O-].[Co+2]", "activity change, negative = cytotoxicity": -29.7},
      {"smiles": "Cc1ccc(S(=O)(=O)O)cc1C", "activity change, negative = cytotoxicity": -0.182},
      {"smiles": "Oc1ccc(/C=C/c2cc(O)cc(O)c2)cc1", "activity change, negative = cytotoxicity": -23.7},
      {"smiles": "Nc1nccs1", "activity change, negative = cytotoxicity": -0.228},
      {"smiles": "CC[C@H]1OC(=O)[C@H](C)[C@@H](O[C@H]2C[C@@](C)(OC)[C@@H](O)[C@H](C)O2)[C@H](C)[C@@H](O[C@@H]2O[C@H](C)C[C@H](N(C)C)[C@H]2O)[C@](C)(O)C[C@@H](C)CN(C)[C@H](C)[C@@H](O)[C@]1(C)O", "activity change, negative = cytotoxicity": -29.5},
      {"smiles": "[O-][N+](=Nc1ccccc1)c1ccccc1", "activity change, negative = cytotoxicity": -13.4},
      {"smiles": "CCOC(C)OCC", "activity change, negative = cytotoxicity": -5.74},
      {"smiles": "c1ccc2ccccc2c1", "activity change, negative = cytotoxicity": -0.229},
      {"smiles": "CCCCO", "Potency": "inactive"},
      {"smiles": "OB(O)O", "activity change, negative = cytotoxicity": 7.59},
      {"smiles": "CO", "activity change, negative = cytotoxicity": -4.4},
      {"smiles": "OCc1ccccc1", "activity change, negative = cytotoxicity": -12},
      {"smiles": "Nc1ccc(N=Nc2ccccc2)c(N)n1", "activity change, negative = cytotoxicity": -28.4},
      {"smiles": "O=c1n(CC2CO2)c(=O)n(CC2CO2)c(=O)n1CC1CO1", "note": "(stereo unspecified)", "Potency": "15.8 µM (active)"},
      {"smiles": "ClC(Cl)Cl", "activity change, negative = cytotoxicity": -0.849},
      {"smiles": "CC1=CC(=O)NS(=O)(=O)O1", "activity change, negative = cytotoxicity": 0.994},
      {"smiles": "C/C=C/C=C/C(=O)O", "activity change, negative = cytotoxicity": -8.22}
    ]}
  ]
}
